Sampled rows, rich in hits. Any-hit rate of the full collection: about 5.4%.
DAX1 inh = inhibits human nuclear receptor DAX1; HEK293 Gal4-DAX1 luciferase reporter, luminescence; inhibition, % at 6.75 µM; 0.99% of 340,000 active; AID 504766;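 active = inhibition above the mean over all tested compounds plus 3 SD, cut at about 4.2% in these data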;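 note: 0% = DAX1-transfected cells with DMSO and 100% = empty-vector control cells with DMSO; inhibition shows as a rise in luminescence from relieved DAX1 repression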
AHR act = activates the human aryl hydrocarbon receptor; 2.5% of 320,000 active; activation, % at 5 µM; P35869; AHR-responsive luciferase reporter cells, luminescence; in the data active = activation above about 47%;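 note: 0% = vehicle wells and 100% = reference agonist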
FXN GAA850 act = frataxin GAA850 promoter activation. activation, % at 6 µM. HEK293 lucGAA850 FXN promoter luciferase reporter, 24 h; percent of 10 µM SAHA response. 0.56% of 360,000 active;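 active = activation above the average of all compounds screened plus 3 SD, cutoff fixed separately per campaign, cut at about 7.5% in these data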;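 note: 0% = DMSO wells and 100% = 10 µM SAHA wells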
HSF1 inhib = HSF1 inhibition | NIH3T3-HGL HSE-luciferase, MG132-induced, luminescence 8 h; hits give low values | activity change, negative = inhibition, % at 7.5 µM (by protocol) | 0.77% of 300,000 active | AID 2098;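 active = more than half of replicate wells show activity change below -50%, luminescence cut by over half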;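 note: luciferase reports HSF-1 transcriptional activity via heat shock element; 0% = median of DMSO wells and -100% = zero luminescence signal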
HSF1 activator = increases HSF-1 driven luciferase reporter signal | activation, % at 9 µM | AID 504408 | 1.7% of 300,000 active | NIH3T3-HGL HSF-1 luciferase reporter, MG132, 8 h; 100% = twice DMSO control signal;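 active = mean replicate activation of at least 50% with a set share of replicates each reaching 50%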;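 note: 0% = median of the neutral control wells and 100% = twice that signal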
Active calls of the source: *; / = no result given.

SMILES	DAX1 inh	AHR act	FXN GAA850 act	HSF1 inhib	HSF1 activator
Cc1ccc(-n2c(C)cc(C(=O)NS(=O)(=O)c3ccc(C)cc3)c2C)cc1	1	9	1	-3	2
NC(CSCc1cccc(Br)c1)C(=O)O (stereo not given)	1	4	0	39	79*
COCCNc1cnn(-c2ccccc2)c(=O)c1Cl	4.9*	3	0	2	15
CCN1CCN(c2ccc(NC(=O)c3ccc([N+](=O)[O-])o3)cc2Cl)CC1	-3	/	4	-43	-42
Cc1cc(N2CCOCC2)n2ncc(-c3ccccc3)c2n1	-2	46	-3	-61*	-69
CCCCn1cnc2sc(-c3ccccc3)cc2c1=O	3	-9	3	32	56*
O=C(NC(=S)Nc1ccc(N2CCCCC2)cc1)c1ccco1	3	5	4	20	30
CC1CCC(NC(=O)C2CCN(c3cnccn3)CC2)CC1 (stereo not given)	7.1*	1	-2	-7	-30
CCN(Cc1ccncc1)C(=O)c1cc(Br)cc(Br)c1O	2	2	-2	11	51*
CCOc1ccc2nc(N/C(N)=N/C(=S)Nc3ccc(C)c(C)c3)nc(C)c2c1	-1	8	3	2	19
CC(=O)Nc1ccc(C(=O)OCc2ccc(Cl)c(Cl)c2)cc1	-1	2	1	22	57*
CCOC(=O)C1CCN(C(=O)CCS(=O)(=O)c2ccc3c(c2)CC(C)N3C(=O)CC)CC1 (stereo not given)	-1	-5	0	-62*	-71
Cc1ccnc(NC(=O)Nc2ccc(F)cc2)c1	2	12	4	29	61*
CC1CCN(c2nc(-c3ccncc3)nc3ccccc23)CC1	-1	20	1	-38	-50
COc1ccc(C2CC(=O)C=C3c4ccc(OC)cc4CCC32)cc1 (stereo not given)	1	/	3	/	/
O=C(COC(=O)C1CCC1)NCc1ccc(F)cc1	0	-2	1	-1	-1
CC(C)[C@H](NC(=O)N1CC(=O)Nc2ccccc21)C(=O)N[C@@H](Cc1ccccc1)C(=O)O	7.0*	3	-2	-6	0
COc1cccc(Oc2nnnn2-c2ccccc2)c1	0	5	4	7	-3
Cc1ccc(C)c(S(=O)(=O)N2CCN(C(=O)CSc3ccccc3F)CC2)c1	0	3	-1	-1	7
C[C@H](CO)N1C[C@H](C)[C@H](CN(C)S(=O)(=O)c2cccs2)OCc2cnnn2CCCC1=O	-1	/	0	/	/
CCN(CC)c1ccc(/C=N/NC(=O)c2ccc3c(c2)OCCO3)cc1	0	/	3	-52*	-59
Cc1ccc(C(=O)Cn2c(C(=O)/C=C/c3ccccc3)nc3ccccc32)cc1	0	-3	3	166	186*
CCCOc1ccc(N2C(=O)CC(N3CCN(c4ccc([N+](=O)[O-])cc4)CC3)C2=O)cc1 (stereo not given)	5.2*	-1	0	6	16
CCCn1c(=O)[nH]c(=O)c2c(C(F)(F)F)cc(-c3ccc(C)cc3)nc21	1	-2	1	1	25
Cc1ccc(NC(=O)CN2C(=O)CC(C)S(=O)(=O)c3ccccc32)cc1 (stereo not given)	0	0	0	-3	-14
SMILES	DAX1 inh	AHR act	FXN GAA850 act	HSF1 inhib	HSF1 activator
CSc1nnc(NC(=O)c2nc(S(=O)(=O)Cc3ccccc3F)ncc2Cl)s1	3	1	-8	-22	-25
Cc1ccc(C(=O)NCc2ccc3c(c2)OCO3)cc1Cl	1	20	4	-8	-22
CCOc1ccc(S(=O)(=O)N2CC(=O)Nc3ccccc32)cc1C#N	4.3*	9	0	4	-2
CN(NC(=O)C(C)(C)C)c1nc(-c2ccccc2)nnc1C(F)(F)F	0	1	2	3	8
CCOC(=O)C1=C(C)Nc2ncnn2C1c1ccc2c(c1)OCO2 (stereo not given)	1	3	0	32	51*
CCCN(CCC)c1nc(N)c(C#N)c(CC#N)c1C#N	0	7	5	79	115*
CN(C)C(CNC(=O)CCCc1c[nH]c2ccccc12)c1ccco1 (stereo not given)	5.8*	-6	3	-2	17
Cc1cc(=O)n2c3ccccc3n(C)c2n1	2	/	5	2	3
CN(C)c1ccc(C=NNC(=S)Nc2ccc(F)cc2)cc1	5.0*	/	0	/	/
COc1ccc(CNC(=O)c2ccc3nc(C)c(N(C)Cc4ccc(NC(C)=O)cc4)n3c2)cc1	/	/	-5	/	/
COc1cc(OC)c(N(C)S(=O)(=O)c2cccc(C(=O)OCC(=O)N(C)C3CCCCC3)c2)cc1Cl	2	/	0	/	/
O=C(NCc1ccccc1Cl)[C@@H]1CCCN1S(=O)(=O)c1ccc(Cl)cc1	0	-1	0	/	/
O=C(NCCCN1CCOCC1)c1ccc(CS(=O)(=O)c2c(Cl)cccc2Cl)o1	4	0	-1	-12	8
CS(=O)(=O)c1ccc(NCCc2ccc(S(N)(=O)=O)cc2)c([N+](=O)[O-])c1	2	-6	-3	0	36
CN(Cc1cccc(F)c1)C(=O)c1ccc(S(=O)(=O)N2CCOCC2)cc1	0	0	1	/	/
CCCn1c(O)c(C=Nc2ccccc2)sc1=S	3	7	4	26	15
Cc1ccc(-c2csc(NC(=O)c3ccc(S(=O)(=O)N4CCc5ccccc54)cc3)n2)cc1	-1	29	-1	-56*	-66
O=C(COC(=O)CCc1nc2ccccc2c(=O)[nH]1)Nc1c(Cl)cccc1C(F)(F)F	4	0	1	-70*	-77
COc1ccc(NC(=O)c2csc(Cc3ccccc3)n2)cc1	-1	32	3	9	24
COc1ccc(CNC(=O)Oc2ccccc2)cc1Cl	2	4	-2	41	94*
COCCOC(=O)c1cc(C(=O)c2cc(Cl)ccc2O)coc1=N	1	1	3	-3	-6
COc1ccc(-c2csc(NC(=O)CN3C(=O)CCC3=O)n2)cc1	2	5	1	-7	-1
COc1ccccc1NC(C)C(=O)N/N=C/c1ccccc1OCc1cccc(Br)c1 (stereo not given)	-1	52*	1	-4	11
Cc1cccc(N2C(=O)C3C4C=CC(C5CC45)C3C2=O)n1 (stereo not given)	4	-2	1	-38	-49
CC(C)c1nc2sc3c(NCc4ccccc4)ncnc3c2c2c1COC(C)(C)C2	3	2	1	1	15
SMILES	DAX1 inh	AHR act	FXN GAA850 act	HSF1 inhib	HSF1 activator
Cc1nc2c(OCCOc3ccc(F)cc3)cccn2c1N(C)C(=O)CCC1CCCC1	/	/	2	/	/
COc1ccc([N+](=O)[O-])cc1NC(=S)NC(C)=O	8.8*	13	-1	4	-13
Cc1cc(-c2ccccc2)n2ncc(-c3ccccc3)c2n1	0	57*	-1	-42	-55
Cc1ccc(CC(=O)O/N=C(\N)c2ccccn2)cc1	1	4	4	17	45
O=C(c1ccccc1)C(CCC(CN1CCOCC1)C(=O)c1ccccc1)CN1CCOCC1 (stereo not given)	-3	-2	-8	64	86*
C/C(=N\NC(=O)c1ccccc1)C1C2C=CC(C2)C1(C)C (stereo not given)	5.3*	1	1	14	2
Cc1c(CCNC=O)cc(C)c2c3c(oc12)CCCC3	5.3*	/	4	/	/
COc1nc(NCCc2ccc(OC)c(OC)c2)nc(Nc2ccccc2)n1	-2	48*	4	15	17
CC(C)CC(=O)Nc1ccc2nn(-c3ccccc3)nc2c1	3	-6	2	27	60*

Bioassay records: PubChem, several laboratories
